Data on 40 compounds can be found in PubChem BioAssay (Tox21).

Inconclusive results are not listed. Entries that show only a call come without a potency. Calls of active or inactive are those of the source. Calls come from the whole dose curve.

The test can be described thus: p53 small molecule agonists, cell-based qHTS assay with human liver microsomes (AID 1963577).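 Note: p53 response element beta-lactamase reporter cells with liver microsomes plus NADPH.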 The note with it: HCT-116 p53RE-bla with human liver microsomes, ratio, 16 h; series mostly up to 66 µM. An excerpt: National Center for Advancing Translational Sciences [NCATS]
Division of Preclinical Innovation [DPI]
U.S. Environmental Protection Agency [EPA]
National Institutes of Environmental Health Sciences [NIEHS]
National Toxicology Program [NTP]
U.S. Food and Drug Administration [FDA]
p53, a tumor suppressor protein, is activated following cellular insult, including DNA damage and other cellular stresses. The activation of p53 regulates cell fate by inducing DNA repair, cell cycle arrest, apoptosis, or cellular senescence. The activation of p53, therefore, is a good indicator of DNA damage and other cellular stresses. […] The activation of the reporter gene under culture conditions can be detected by fluorescence intensity.
Tox21 Assay Protocol Summary:
The p53RE-bla cells were dispensed at 4,000cells/3ul/well in 1536-well black-clear bottom plates. After the assay plates were incubated at 37 C, 5% CO2 incubator for 5 hours, 23 nL of compounds dissolved in DMSO, positive controls or DMSO only was transferred to the assay plate. Following compound addition, 3 uL of human liver microsomes (XenoTech, Kansas City, KS) at final concentration of 0.5 mg/mL and 1uL of Beta-Nicotinamide adenine dinucleotide 2-phosphate (NADPH) at final concentration of 0.5 mg/mL were transferred to the assay plate. The plates were incubated at 37 C for 16 hours. 1 uL of LiveBLAzer detection mixture was added to each well and the plates were incubated at room temperature in the dark for 2 h.
Consider `Oc1cccc(O)c1`, for which the Potency result is “inactive”.

`CCCCCNCCCCC`: the Potency entry was “inactive”.

As for `CCCN(CCC)C(=O)SCC`, the Potency result is “inactive”.

Turning to `CC1=NN(c2ccccc2)C(=O)C1`, the Potency entry was “inactive”.

As for `COC(=O)C1CCC(C(=O)OC)CC1` (stereo not given), the Potency result was “inactive”.

For the compound `CN(C)CCOC(=O)COc1ccc(Cl)cc1`, the Potency entry is “inactive”.

Take `C=CC(=O)OCCC(=O)O`: the Potency entry was “inactive”.

With `CC(=O)OCc1ccc2c(c1)OCO2`, the Potency result was “inactive”.

Turning to `COCCc1ccc(OCC(O)CNC(C)C)cc1` (stereo not given), the Potency entry was “inactive”.

For `Cc1cc(Cc2cc(C)cc(C(C)(C)C)c2O)c(O)c(C(C)(C)C)c1`, the Potency result is “inactive”.

Take `O=C(OCC1CCC2OC2C1)C1CCC2OC2C1` (stereo not given): the Potency result was “inactive”.

For the compound `OCC1CCCO1` (stereo not given), the Potency result was “inactive”.

For `NNC(=O)c1ccncc1`, the Potency result is “inactive”.

As to `CC(=O)NS(=O)(=O)c1ccc(N)cc1`, the Potency result was “inactive”.

Regarding `CCCCNS(=O)(=O)c1ccccc1`, the Potency result is “inactive”.

Turning to `CC(=O)N[C@@H](CS)C(=O)O`, the Potency entry is “inactive”.

Take `CCOC(=O)c1ccc(O)cc1`: the Potency entry was “inactive”.

For the compound `CCCCNC(=O)NS(=O)(=O)c1ccc(N)cc1`, the Potency entry was “inactive”.

With `NC(N)=S`, the Potency result was “inactive”.

In the case of `O=Cc1ccc(CO)o1`, the Potency result was “inactive”.

Consider `Nc1ccc(S(=O)(=O)Nc2cnc3ccccc3n2)cc1`, for which the Potency result was “inactive”.

With `C=CC(C)(C)C`, the Potency entry was “inactive”.

As to `C=C(C)C1CC=C(C)CC1` (stereo not given), the Potency entry was “inactive”.

For `C[C@]12CC[C@@H]3c4ccc(O)cc4C[C@@H](CCCCCCCCCS(=O)CCCC(F)(F)C(F)(F)F)[C@H]3[C@@H]1CC[C@@H]2O` (stereo not given in full), the Potency result was “inactive”.

As for `Cc1cc(CC(=O)O)n(C)c1C(=O)c1ccc(Cl)cc1`, the Potency result is “inactive”.

With `Oc1c(Cl)cc(Cl)c(Cl)c1Cc1c(O)c(Cl)cc(Cl)c1Cl`, the Potency result is “inactive”.

For the compound `OCCOCCOCCOCCO`, the Potency entry is “inactive”.

As for `O=C1OC2(c3ccccc31)c1cc(I)c(O)c(I)c1Oc1c2cc(I)c(O)c1I`, the Potency result was “inactive”.

Turning to `CC1=C(/C=C/C(C)=C/C=C/C(C)=C/C(=O)O)C(C)(C)CCC1`, the Potency result was “inactive”.

On to `O=c1cc[nH]c(=S)[nH]1`, for which the Potency result is “inactive”.

`CCO[Si](CCCN)(OCC)OCC`: the Potency result is “inactive”.

On to `CC(=O)OCCOC(C)=O`, for which the Potency result is “inactive”.

Regarding `CCOC(=O)CC(=O)OCC`, the Potency result was “inactive”.

`ClC1=C(Cl)C(Cl)(Cl)C(Cl)=C1Cl`: the Potency result was “inactive”.

In the case of `Cc1cc(C)c(C)cc1C`, the Potency entry was “inactive”.

As for `C=C[C@@]1(C)CC(=O)[C@]2(O)[C@@]3(C)[C@@H](O)CCC(C)(C)[C@@H]3[C@H](O)[C@H](OC(C)=O)[C@@]2(C)O1`, the Potency result was “inactive”.

In the case of `CC(=O)Oc1ccccc1C(=O)O`, the Potency result was “inactive”.

Turning to `CCCCCCCCCC(=O)O`, the Potency entry is “inactive”.

Take `COCC(C)N` (stereo not given): the Potency entry is “inactive”.

For `C[Si](C)(C)O[Si](C)(C)C`, the Potency result was “inactive”.
